Data on 29 compounds can be found in PubChem BioAssay AID2762 (National Center for Advancing Translational Sciences (NCATS), 2010).

Records with an inconclusive call do not appear. Activity calls are given as the source filed them. Calls come from the whole dose curve; as a rule, active = well fitted inhibition curve with a large enough effect; inconclusive = small, poorly fitted or top-dose-only effect, or effect the other way; inactive = no such curve, though single readings can be large or run the other way.

Nuclear receptor ROR-gamma (Mus musculus), sequence (P51450 whole entry, looked up, the tested form may be a part): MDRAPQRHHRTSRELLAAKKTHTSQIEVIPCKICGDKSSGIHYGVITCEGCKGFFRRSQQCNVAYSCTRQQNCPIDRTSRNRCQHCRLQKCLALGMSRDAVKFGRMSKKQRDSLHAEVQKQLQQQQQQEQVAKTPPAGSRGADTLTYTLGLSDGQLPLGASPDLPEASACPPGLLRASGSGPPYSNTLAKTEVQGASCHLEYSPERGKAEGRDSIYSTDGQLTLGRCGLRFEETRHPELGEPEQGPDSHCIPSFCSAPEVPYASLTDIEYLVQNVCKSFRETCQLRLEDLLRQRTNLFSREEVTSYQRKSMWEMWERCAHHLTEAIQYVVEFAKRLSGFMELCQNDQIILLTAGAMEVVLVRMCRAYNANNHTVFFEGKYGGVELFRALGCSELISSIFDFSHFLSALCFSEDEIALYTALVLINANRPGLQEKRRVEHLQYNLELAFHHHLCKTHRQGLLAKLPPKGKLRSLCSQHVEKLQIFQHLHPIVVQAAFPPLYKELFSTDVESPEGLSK

In this assay the target is Nuclear receptor ROR-gamma (Mus musculus) (UniProt P51450). Nature of the assay: Concentration response confirmation assay for inhibitors of ROR gamma transcriptional activity. The following applies: Drosophila S2 Gal4-RORgamma UAS-luciferase, 20 h; series mostly up to 46.1 µM; activity change, negative = inhibition: at the top concentration. Summed up:
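Drosophila S2 cells stably expressing Gal4-DBD/mouse RORγ fusion under metallothionein promoter plus UAS-luciferase; compound 1 h, then 700 uM CuSO4 induction for 20 h at ambient temperature; inhibition read as reduced luminescence.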
For `O=C(NC(=S)Nc1nc(-c2ccccc2)cs1)c1cncc(Br)c1`, the Potency was 3.15 µM (active). For `CCN(CC(=O)NCCc1ccc(Cl)cc1)Cc1nc2ccccc2c(=O)[nH]1`, the Potency was 12.5 µM (active). With `Cc1sc2ncnc(Sc3nnc4sc5ccccc5n34)c2c1C`, the “activity change, negative = inhibition” value is -0.98% (inactive). Consider `CCOC(=O)Cc1ccc(NC(=O)c2ccc(C(C)(C)C)cc2)cc1`, for which the “activity change, negative = inhibition” value was 50.4% (inactive).

As for `NC(=O)/C=C/C(=O)Nc1ccc(Cl)cc1`, the Potency is 8.88 µM (active).

Take `CCOc1ncccc1C(=O)OCC(=O)Nc1ccc(-c2nc3ccc(C)cc3s2)cc1`: the Potency is 0.396 µM (active). `O=C(NC(=S)Nc1nc(-c2ccc(Br)cc2)cs1)c1cccnc1`: the “activity change, negative = inhibition” value is -22.4% (inactive).

Consider `CCN(CC)c1ccc2cc(-c3nc4ccccc4[nH]3)c(=O)oc2c1`, for which the Potency is 3.97 µM (active). As to `C=C(C)c1cccc(C(C)(C)NC(=O)N2CCN(CC)CC2)c1`, the “activity change, negative = inhibition” value is -10.7% (inactive). With `Fc1cccc2sc(Nc3nnc(-c4ccco4)o3)nc12`, the Potency is 1.99 µM (active). In the case of `Cc1cccc(-c2nc3cc(NC(=O)C4CCCO4)ccc3o2)c1` (centres undefined), the Potency was 0.396 µM (active). With `CCOC(=O)c1ccc2nc(Nc3nc4ccc(F)cc4s3)sc2c1`, the Potency was 5.6 µM (active). Consider `O=C(O)c1ccc(/C=N/n2cc(-c3ccccc3)[nH]c2=S)cc1`, for which the “activity change, negative = inhibition” value was 11.8% (inactive). In the case of `Cc1ccc(Oc2nc(-c3ccccn3)nc3ccccc23)cc1`, the Potency is 0.396 µM (active). Consider `O=C(/C=C/c1ccc(S(=O)(=O)N2CCOCC2)cc1)NC(=S)Nc1ccc(N2CCOCC2)cc1`, for which the Potency is 9.96 µM (active). With `Clc1ccccc1/C=N/NC1=Nc2cccc3cccc1c23`, the Potency is 0.199 µM (active).

As to `Cc1nn(-c2ccccc2)c(C)c1C(=O)Nc1nnc(-c2ccco2)o1`, the Potency is 0.996 µM (active). Consider `Cc1cc(C)c(S(=O)(=O)NCCn2ccc3ccccc32)c(C)c1`, for which the “activity change, negative = inhibition” value is -4.64% (inactive). Consider `S=c1[nH]c(-c2ccc(Br)cc2)cn1CCc1ccccc1`, for which the Potency was 9.96 µM (active). Same read-out and setting: under `CCOC(=O)c1sc(NC(=O)c2ccc(S(=O)(=O)N(C)C)cc2)nc1C` stands 0.0791 µM (active). In the case of `O=[N+]([O-])c1ccccc1/C=C/C=N/n1c(-c2ccc(Cl)cc2)n[nH]c1=S`, the “activity change, negative = inhibition” value is 29.3% (inactive). Turning to `O=C(CN1CCCCCC1)Nc1ccc(S(=O)(=O)N2CCOCC2)cc1`, the “activity change, negative = inhibition” value is 19.2% (inactive). Turning to `CNc1cc(C(F)(F)F)nc(-c2ccccn2)n1`, the Potency was 3.97 µM (active). For the compound `Oc1ccc(COCc2ccccc2)c2cccnc12`, the Potency was 1.58 µM (active). Take `COC(=O)c1ccc2nc(Nc3nc4ccc(F)cc4s3)sc2c1`: the Potency was 0.315 µM (active). Still for that read-out and setting: for `COC(=O)c1ccc(Oc2cc(C)nc(-n3nc(C)cc3C)n2)cc1` the value was 1.58 µM (active). In the case of `CCC(C)[C@H](NC(=O)NCc1ccco1)C(=O)O` (some centres undefined), the “activity change, negative = inhibition” value is -9.58% (inactive). Turning to `Cc1ccc2nc(-c3ccc(NC(=O)COC(=O)c4ccc(=O)[nH]c4)cc3)sc2c1`, the Potency is 1.41 µM (active). `COc1ccc2oc(=O)c(C(=O)Nc3ccccc3C)cc2c1`: the Potency was 1.25 µM (active).
